Laboratory results published in PubChem BioAssay.
Activity calls are given as the source filed them.

Tests used:
[1] = test system: Plasmodium falciparum Sir2 (PF13_0152, Sir2A); assay: pfSir2 binders on small-molecule microarrays, primary screen, biochemical, small-molecule microarray, 635 nm fluorescence (AID 1098); details: small-molecule microarray binding, fluorescence 635 nm; higher = more signal;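 note: score merges spot fluorescence intensity with its signal-to-noise ratio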
[2] = small-molecule microarray binders of probe aDKK1, primary screen, biochemical, biotinylated probe, 635/667 nm fluorescence (AID 1099); details: higher = more signal;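 note: score merges 667nm spot fluorescence with signal to noise across triplicate slides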
[3] = small-molecule microarray binders of probe aCHRDL2, primary screen, biochemical, biotinylated probe, 635/667 nm fluorescence (AID 1100); details: higher = more signal
[4] = splicing luciferase reporter signal modulators, primary screen, spliceosome inhibition project, cell-based, HEK293, splice +/- reporter (AID 1101); details: luminescence, 24 h, higher = more signal, called active from +8 up or from −8 down;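 note: HEK293 cells carrying a splicing-competent luciferase reporter gene; test concentration not given here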
[5] = biological target: Fibroblast growth factor 10 (Homo sapiens) (UniProt O15520); assay: FGF10 binders on small-molecule microarrays, primary screen, biochemical, small-molecule microarray, 635 nm fluorescence (AID 1102); details: FGF10 binding, fluorescence 635 nm, higher = more signal
Fibroblast growth factor 10 (Homo sapiens), sequence (O15520 whole entry, looked up): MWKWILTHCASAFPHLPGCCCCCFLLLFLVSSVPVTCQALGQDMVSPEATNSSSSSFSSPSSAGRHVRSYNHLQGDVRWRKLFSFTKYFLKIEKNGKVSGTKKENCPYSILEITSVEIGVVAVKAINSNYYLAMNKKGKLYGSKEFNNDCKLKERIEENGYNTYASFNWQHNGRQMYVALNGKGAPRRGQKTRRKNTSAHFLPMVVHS

[6] = test system: glycogen synthase kinase-3 (GSK3A per assay name; protocol says GSK3B); assay: GSK3 binders on small-molecule microarrays, primary screen, biochemical, small-molecule microarray, 635 nm fluorescence, GSK3A (AID 1103); details: small-molecule microarray binding, fluorescence 635 nm; higher = more signal; note: the record names both GSK3A and GSK3B
[7] = biological target: Epidermal growth factor receptor (Homo sapiens) (UniProt P00533); assay: EGFR binders on small-molecule microarrays, primary screen, biochemical, small-molecule microarray, 635 nm fluorescence (AID 1104); details: EGFR binding, higher = more signal;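 note: score merges 667 nm emission intensity with spot signal to noise over triplicate slides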
Epidermal growth factor receptor (Homo sapiens), sequence (P00533 whole entry, looked up): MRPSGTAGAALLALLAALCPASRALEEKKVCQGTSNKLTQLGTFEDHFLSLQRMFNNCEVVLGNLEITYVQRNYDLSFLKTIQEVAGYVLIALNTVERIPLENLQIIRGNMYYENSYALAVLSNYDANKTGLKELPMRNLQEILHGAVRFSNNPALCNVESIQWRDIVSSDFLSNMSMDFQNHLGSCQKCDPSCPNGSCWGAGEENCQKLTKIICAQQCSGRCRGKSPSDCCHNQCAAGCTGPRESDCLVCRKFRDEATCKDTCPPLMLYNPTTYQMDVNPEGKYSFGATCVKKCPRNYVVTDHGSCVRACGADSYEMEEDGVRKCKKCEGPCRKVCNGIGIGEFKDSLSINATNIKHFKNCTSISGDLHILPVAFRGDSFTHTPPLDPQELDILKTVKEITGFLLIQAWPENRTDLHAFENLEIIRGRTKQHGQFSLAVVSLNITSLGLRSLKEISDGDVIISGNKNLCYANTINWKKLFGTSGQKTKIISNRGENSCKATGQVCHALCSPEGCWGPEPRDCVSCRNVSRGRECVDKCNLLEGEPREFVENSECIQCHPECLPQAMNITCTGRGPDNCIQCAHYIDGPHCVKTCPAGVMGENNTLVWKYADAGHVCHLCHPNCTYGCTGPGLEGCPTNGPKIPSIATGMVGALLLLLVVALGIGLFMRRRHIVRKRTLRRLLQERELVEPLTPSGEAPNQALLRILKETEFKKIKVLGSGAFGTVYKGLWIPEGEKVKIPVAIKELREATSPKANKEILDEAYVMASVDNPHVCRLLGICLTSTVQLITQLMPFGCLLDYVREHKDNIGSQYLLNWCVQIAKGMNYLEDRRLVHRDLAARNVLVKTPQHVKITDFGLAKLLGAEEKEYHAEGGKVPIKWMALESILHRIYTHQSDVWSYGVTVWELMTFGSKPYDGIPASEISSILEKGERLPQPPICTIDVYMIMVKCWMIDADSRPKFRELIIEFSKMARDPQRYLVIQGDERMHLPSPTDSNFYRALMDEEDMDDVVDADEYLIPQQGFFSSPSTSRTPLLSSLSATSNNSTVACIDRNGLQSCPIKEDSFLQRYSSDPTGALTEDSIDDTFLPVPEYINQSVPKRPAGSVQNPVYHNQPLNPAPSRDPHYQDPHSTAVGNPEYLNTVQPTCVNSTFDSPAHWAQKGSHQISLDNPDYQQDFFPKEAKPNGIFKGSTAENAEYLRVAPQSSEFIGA

[8] = biological target: Follistatin-related protein 3 (Homo sapiens) (UniProt O95633); assay: FSTL3 binders on small-molecule microarrays, primary screen, biochemical, small-molecule microarray, 635 nm fluorescence (AID 1105); details: FSTL3 binding, higher = more signal;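 note: score merges emission near 667 nm and signal to noise per printed spot across three slides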
Follistatin-related protein 3 (Homo sapiens), sequence (O95633 whole entry, looked up): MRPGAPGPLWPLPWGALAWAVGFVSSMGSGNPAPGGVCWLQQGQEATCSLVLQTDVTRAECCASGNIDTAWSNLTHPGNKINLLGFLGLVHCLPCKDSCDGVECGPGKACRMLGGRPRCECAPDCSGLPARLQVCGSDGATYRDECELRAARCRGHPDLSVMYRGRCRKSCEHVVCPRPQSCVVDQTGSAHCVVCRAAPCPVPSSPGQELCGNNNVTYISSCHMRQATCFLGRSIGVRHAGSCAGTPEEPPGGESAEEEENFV

[9] = biological target: Dickkopf-related protein 1 (Homo sapiens) (UniProt O94907); assay: DKK1 binders on small-molecule microarrays, primary screen, biochemical, small-molecule microarray, 635 nm fluorescence scan (AID 1106); details: DKK1 binding, higher = more signal;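 note: score merges emission near 667 nm with signal to noise over three replicate slides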
Dickkopf-related protein 1 (Homo sapiens), sequence (O94907 whole entry, looked up): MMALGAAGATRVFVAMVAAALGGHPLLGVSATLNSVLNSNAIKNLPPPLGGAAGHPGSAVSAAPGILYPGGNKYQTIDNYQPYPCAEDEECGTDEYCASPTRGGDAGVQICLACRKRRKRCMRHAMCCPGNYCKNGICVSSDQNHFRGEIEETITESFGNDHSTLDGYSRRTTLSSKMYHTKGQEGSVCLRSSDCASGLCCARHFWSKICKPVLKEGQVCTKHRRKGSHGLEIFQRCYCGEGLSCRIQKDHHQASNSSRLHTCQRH

[10] = test system: Inhibin beta A chain (activin A); assay: INHBA (activin A) binders on microarrays, primary screen, biochemical, small-molecule microarray, 635 nm fluorescence scan (AID 1107); details: small-molecule microarray binding, higher = more signal;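 note: mouse activin A protein probed at 4.33 µg/mL on printed slides; score merges bound-protein fluorescence near 667 nm with spot signal-to-noise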
[11] = test system: Human papillomavirus type 1a protein E7 (residues 44-93); assay: HPV1a E7 fragment binders on microarrays, primary screen, biochemical, small-molecule microarray, residues 44-93, 635 nm fluorescence (AID 1108); details: small-molecule microarray binding, fluorescence 635 nm; higher = more signal;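 note: E7 fragment applied at 1 µg/mL in TBST for 1 h at 4 C; score combines spot fluorescence with its signal to noise ratio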
[12] = modulators of HCV replicon luciferase signal, primary screen, HCV replication inhibitor project, Huh7 cells, luciferase reporter (AID 1109); details: 48 h, higher = more signal;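 note: huh7 hepatoma cells harbouring a luciferase neomycin HCV replicon reporter; luciferase luminescence as measure of HCV replicon replication; test concentration not given here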
[13] = biological target: Left-right determination factor 2 (Homo sapiens) (UniProt O00292); assay: LEFTY2 binders on small-molecule microarrays, primary screen, biochemical, small-molecule microarray, 635 nm fluorescence scan (AID 1110); details: LEFTY2 binding, higher = more signal
Left-right determination factor 2 (Homo sapiens), sequence (O00292 whole entry, looked up): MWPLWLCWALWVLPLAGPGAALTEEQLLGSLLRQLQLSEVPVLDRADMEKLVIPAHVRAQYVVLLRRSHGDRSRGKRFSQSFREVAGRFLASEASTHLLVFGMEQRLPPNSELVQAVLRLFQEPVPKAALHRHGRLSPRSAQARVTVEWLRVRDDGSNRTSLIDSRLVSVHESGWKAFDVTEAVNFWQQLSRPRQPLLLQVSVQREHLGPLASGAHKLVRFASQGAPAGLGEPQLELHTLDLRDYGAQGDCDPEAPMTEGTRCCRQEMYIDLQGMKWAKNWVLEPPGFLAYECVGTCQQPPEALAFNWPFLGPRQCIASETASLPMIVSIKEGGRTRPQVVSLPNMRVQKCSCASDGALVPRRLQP

[14] = biological target: Calmodulin-1 (Homo sapiens) (UniProt P0DP23); assay: CALM1 binders on microarrays, EGTA buffer, profiling panel, biochemical, small-molecule microarray, Cy5-labelled CALM1 (AID 1111); details: Cy5-CALM1 binding fluorescence, higher = more signal;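 note: labelled calmodulin applied in Tris saline Tween buffer holding calcium plus EGTA and DTT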
[15] = biological target: Calmodulin-1 (Homo sapiens) (UniProt P0DP23); assay: calcium-bound CALM1 binders on microarrays, profiling panel, artefact control for SMM control-protein annotation, biochemical, small-molecule microarray, Cy5-labelled CALM1, plus calcium (AID 1112); details: Cy5-CALM1 binding fluorescence, higher = more signal;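 note: score merges spot fluorescence with signal to noise from triplicate slides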
[16] = small-molecule microarray binders of probe aWnt5a, primary screen, biochemical, biotinylated probe, 635/667 nm fluorescence (AID 1113); details: higher = more signal;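 note: score merges 667 nm fluorescence intensity with signal-to-noise per printed feature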
[17] = small-molecule microarray binders of probe aShh, primary screen, biochemical, biotinylated probe, 635/667 nm fluorescence (AID 1114); details: higher = more signal;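 note: probe is biotin-labelled aShh protein from a stem cell growth factor screen; measures binding of labelled protein to compounds printed on the slide; score merges feature fluorescence at 667 nm with signal-to-noise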
[18] = small-molecule microarray binders of probe aNog, primary screen, biochemical, biotinylated probe, 635/667 nm fluorescence (AID 1115); details: higher = more signal;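 note: probe is biotinylated aNog protein used at 0.15 µg/mL for 1 h at 4 C; z-score combines 667 nm fluorescence of each spot with its signal to noise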
[19] = biological target: Torsin-1A-interacting protein 1 (Homo sapiens) (UniProt Q5JTV8); assay: LAP1 binders from COS7 cell lysate, primary screen, small-molecule microarray, 635/667 nm fluorescence (AID 1116); details: COS7-hLAP1 lysate binding, 635 nm fluorescence, higher = more signal
Torsin-1A-interacting protein 1 (Homo sapiens), sequence (Q5JTV8 whole entry, looked up): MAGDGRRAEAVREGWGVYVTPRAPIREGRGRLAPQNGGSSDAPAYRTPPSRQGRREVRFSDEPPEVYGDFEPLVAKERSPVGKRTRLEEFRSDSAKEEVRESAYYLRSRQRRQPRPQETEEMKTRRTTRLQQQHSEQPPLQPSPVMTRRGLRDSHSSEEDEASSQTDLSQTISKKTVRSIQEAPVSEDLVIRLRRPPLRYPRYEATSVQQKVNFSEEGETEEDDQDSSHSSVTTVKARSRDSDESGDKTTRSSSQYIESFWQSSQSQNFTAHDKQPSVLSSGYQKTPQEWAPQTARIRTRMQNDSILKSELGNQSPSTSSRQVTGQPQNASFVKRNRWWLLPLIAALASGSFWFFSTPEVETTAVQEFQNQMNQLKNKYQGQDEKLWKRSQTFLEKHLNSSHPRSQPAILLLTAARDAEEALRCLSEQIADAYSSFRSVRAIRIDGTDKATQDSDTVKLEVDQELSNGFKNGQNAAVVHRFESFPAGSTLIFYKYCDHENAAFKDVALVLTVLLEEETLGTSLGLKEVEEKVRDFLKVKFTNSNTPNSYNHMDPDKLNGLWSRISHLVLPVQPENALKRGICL

[20] = biological target: Alpha-bungarotoxin (Bungarus multicinctus) (UniProt P60615); assay: alpha-bungarotoxin binders on microarray, profiling panel, artefact control for SMM control protein annotation, biochemical, small-molecule microarray, Alexa647 label, 635/667 nm fluorescence (AID 1117); details: alpha-BTX-A647 binding fluorescence, higher = more signal
Alpha-bungarotoxin (Bungarus multicinctus), sequence (P60615 whole entry, looked up): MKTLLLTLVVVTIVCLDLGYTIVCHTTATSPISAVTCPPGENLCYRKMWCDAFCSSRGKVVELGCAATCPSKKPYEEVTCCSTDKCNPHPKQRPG

SMILES	composite z-score [1]	composite z-score [2]	composite z-score [3]	z-score [4]	composite z-score [5]	composite z-score [6]	composite z-score [7]	composite z-score [8]	composite z-score [9]	composite z-score [10]	composite z-score [11]	z-score [12]	composite z-score [13]	composite z-score [14]	composite z-score [15]	composite z-score [16]	composite z-score [17]	composite z-score [18]	composite z-score [19]	composite z-score [20]
COCCOC(=O)N1C(=O)[C@@]2(c3cc(C#CCCO)ccc31)[C@H](C(=O)N1CCc3cc(OC)c(OC)cc3C1)[C@H]1C(=O)O[C@H](c3ccccc3)[C@H](c3ccccc3)N1[C@@H]2c1ccc(O)cc1	1.58	0.0869	0.43	-0.341 (inactive)	1.06	1.29	0.413	0.81	0.547	-0.132	1.41	-1.34	0.332	0.527	0.294	-0.1	0.123	0.119	0.987	1.24
COC(=O)c1c(CC[C@@H](CO)NC(=O)N[C@@H](C)Cn2cc(C3(O)CCCCC3)nn2)oc(C(C)=O)c1C(=O)OC	1.35	-0.0465	-0.481	-2.26 (inactive)	1.2	1.25	0.763	1.27	0.892	-0.216	0.921	-0.418	0.703	0.685	-1.53	-0.0556	0.0328	-0.0211	0.666	0.431
CC(C)c1ccc(NN2C(C(O)c3cc(C(F)(F)F)cc(C(F)(F)F)c3)C=CC3C(=O)N(c4ccccc4)C(=O)C32)cc1 (stereo not given)	0.91	0.74	0.8	-0.753 (inactive)	-0.329	0.543	-0.911	-0.486	-0.551	0.655	1.35	-0.748	-0.931	1.55	0.647	-0.0704	0.37	0.897	0.831	0.817
COC(=O)c1c(CC[C@@H](CO)NC(=O)N[C@H](Cn2cc(Cc3ccccc3)nn2)C(C)C)oc(C(C)=O)c1C(=O)OC	0.751	-0.195	-0.457	-0.781 (inactive)	1.16	0.544	-0.172	0.678	0.857	0.509	0.712	-0.0084	0.637	-0.279	-0.573	-0.18	0.288	-0.143	0.223	0.882
COCCCNC(=O)[C@@]1(Cc2ccccc2)N=C(c2ccc(OCCCO)cc2)O[C@H]1c1ccccc1	1.19	1.22	1.28	0.272 (inactive)	0.849	1.02	-0.804	-0.569	-0.728	1.01	0.53	-1.39	-0.582	2.34	1.05	-0.174	-0.36	-0.442	1.96	2.34
O=C1OCCC/C=C\[C@H]2OC34C=CCN(Cn5nnc6ccccc65)C(=O)[C@H]3N(CCO)C(=O)[C@@H]4C12 (stereo not given in full)	1.31	-0.316	0.292	-1.48 (inactive)	-0.468	-0.963	-0.898	-1.41	-1.14	-0.171	-0.249	-0.317	-1.84	-0.173	0.963	-0.187	0.022	0.235	-0.482	-0.601
[N-]=[N+]=NCc1ccccc1[C@@H]1OC(c2ccc(OCCCO)cc2)=N[C@]1(CCS(=O)(=O)c1ccccc1)C(=O)NCCN1CCOCC1	0.916	0.934	0.952	-0.406 (inactive)	1.42	1.05	0.778	1.46	0.535	0.745	1.5	-0.351	0.623	1.65	-0.173	0.132	0.323	1.17	2.04	1.95
CC(C)(C)C(=O)N[C@@H](c1ccc(Cl)cc1)[C@]1(C)C[C@H]1C1CCCCC1	0.705	0.701	0.933	-0.455 (inactive)	0.521	1.28	-0.19	0.233	0.0399	0.998	1.19	-0.409	-0.487	1.27	1.1	0.197	0.838	2.13	1.94	2.02
NCCCCCNC(=O)[C@@H]1C[C@@H]2C(=O)N[C@@H](Cc3ccccc3)C(=O)N2[C@@H]1c1cccc(OCCO)c1	1.14	0.53	0.359	-0.0581 (inactive)	0.519	0.232	-0.235	-0.374	0.378	0.619	0.762	-0.988	-0.178	0.429	0.791	0.404	-0.0652	0.0256	0.362	1.69
Cc1ccc(S[C@]2(C(=O)NC3CC3)CC(=O)N(C3Cc4ccccc4C3)[C@@H]2c2ccc(CO)cc2)cc1	1.65	0.245	0.806	-0.983 (inactive)	-0.451	-0.15	-0.876	-0.809	-1.02	-0.139	1.27	-1.08	-1.7	-0.0137	0.0662	-0.258	-0.154	0.354	0.439	-0.441
C=C(CCCC)C(=O)CC[C@@H](OC(=O)c1cccnc1)c1ccc(CO)o1	1.15	0.0013	-0.269	0.08 (inactive)	1.21	0.958	0.641	0.916	0.576	1.3	0.94	-1.39	0.654	0.916	-1.3	0.0003	-0.0035	-0.0333	0.387	0.781
